Rows were chosen to be rich in hits. Some 2.4% of all compounds tested hit in one or more screens of this group.
D2 antag – antagonizes the human D2 dopamine receptor; P14416; HEK293 TREx D2 cells, calcium flux, dopamine EC80; inhibition, % at 10 µM; actives 2% (n = 340,000); in the data active = inhibition above about 30%; inactive = below that, where a call was filed
Target sequence (P14416 whole entry, looked up): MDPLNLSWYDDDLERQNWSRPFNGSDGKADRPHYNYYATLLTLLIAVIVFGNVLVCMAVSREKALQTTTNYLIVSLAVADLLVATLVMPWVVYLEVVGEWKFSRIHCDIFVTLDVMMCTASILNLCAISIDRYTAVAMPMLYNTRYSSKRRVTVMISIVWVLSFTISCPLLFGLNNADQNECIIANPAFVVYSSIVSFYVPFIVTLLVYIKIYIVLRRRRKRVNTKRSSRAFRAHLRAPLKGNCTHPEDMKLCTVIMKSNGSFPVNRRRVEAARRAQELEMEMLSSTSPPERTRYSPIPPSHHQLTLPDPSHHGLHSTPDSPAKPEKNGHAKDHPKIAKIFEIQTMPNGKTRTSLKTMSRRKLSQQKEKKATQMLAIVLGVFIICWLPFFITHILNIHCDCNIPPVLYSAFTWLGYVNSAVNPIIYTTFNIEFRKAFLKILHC
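Tetracycline-induced HEK293 TREx cells expressing D2 receptor forced-coupled to calcium signalling, loaded with no-wash calcium dye. Compounds added and calcium flux read 180 s, then dopamine added at EC80 and read a further 180 s.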
D2 ag-1 – human D2 receptor agonism in beta-arrestin assay | P14416 | DiscoveRx PathHunter D2 beta-arrestin, luminescence, 90 min; 100% = 57 uM dopamine signal | activation, % (concentration not given with the values) | actives 0.084% (n = 360,000); in the data active = activation above about 40%
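Agonist mode: compounds alone added to overnight-plated D2 PathHunter cells for 90 min at 37 C, with 57 uM final dopamine (EC100) defining full response. Beta-arrestin recruitment detected by chemiluminescent reagent, read after 1 h at ambient temperature.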
D2 PAM-1 – positive allosteric modulators of human D2 dopamine receptor; P14416; DiscoveRx D2 beta-arrestin cells, luminescence, 90 min; 100% = 57 uM dopamine signal; potentiation, % (no concentration beside the values); actives 0.23% (n = 360,000); in the data active = potentiation above about 50%
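D2 cells co-treated with compound plus 50 nM dopamine (EC20) for 90 min at 37 deg C to detect potentiation. Beta-arrestin recruitment was read as enzyme-fragment luminescence after 1 h at ambient temperature. Full response was set by 57 uM dopamine.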
D2 PAM-2 – D2 dopamine receptor (human) potentiation | P14416 | HEK293 T-REx D2, calcium flux, EC20 dopamine potentiation | potentiation, % at 10 µM | actives 0.34% (n = 340,000);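 active = potentiation over 3 SD above the plate norm, cut at about 30% in these data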
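Primary screen. Calcium kinetics in induced HEK293 T-REx D2 cells: compound pre-addition 180 s, EC20 dopamine, 180 s more.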
D2 ag-2 – D2 dopamine receptor (human) agonism; P14416; HEK293 T-REx D2 cells, calcium flux agonist mode; activation, % at 2 µM; actives 0.53% (n = 340,000);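 active = activation over 3 SD above normal in the single-dose calcium agonist read, cut at about 30% in these data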
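Agonism is scored from calcium flux in a force-coupled, inducible HEK293 cell line expressing D2, read kinetically for 180 s after compound addition against dopamine controls.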
Numbers stand for hits; 0 = inactive; ? = inconclusive; - = no result given.

SMILES	D2 antag	D2 ag-1	D2 PAM-1	D2 PAM-2	D2 ag-2
COc1ccc(Cl)cc1Nc1nc(Cl)nc(NCCO)n1	-	0	0	-	-
COc1ccccc1/C=C/C(=O)OCC(=O)Nc1ccc2c(c1)OCCO2	0	0	0	0	0
Cc1nn(C(=O)Cn2ccc([N+](=O)[O-])n2)c(C)c1Br	0	0	0	31	0
O=S(=O)(Nn1cnnc1)c1ccccc1Cl	30.4	0	0	0	0
COc1cccc(C(NC(C)=O)c2nc(-c3ccncc3)cs2)c1 (stereo not given)	-	0	0	-	-
COc1ccc(-c2cc(=O)oc3cc(OCC(=O)NCC4CCC(C(=O)O)CC4)ccc23)cc1 (stereo not given)	-	0	0	-	-
Cc1cc(C)n2nc(SCc3ncc(-c4ccccc4)o3)nc2n1	0	0	0	0	0
NCCC1CCCC(CCN)N1 (stereo not given)	0	0	0	0	0
COc1ccccc1NC(=O)C(C)OC(=O)C1CC(=O)N(c2ccc3c(c2)OCCO3)C1 (stereo not given)	0	0	63	0	0
Cc1cc(C(F)(F)F)n(-c2nc(C(=O)O)cs2)n1	0	0	0	0	0
NNc1nc(-c2ccccc2Cl)nc2sc3c(c12)CCCC3	0	?	53	0	0
Cc1cc(=O)oc2cc(OCC(=O)NC3CCCC3)ccc12	0	0	0	31	0
OC(COc1cc(Cl)c(Cl)cc1Cl)CN1CCN(c2ncccn2)CC1 (stereo not given)	36.9	0	0	0	0
CCOc1cc(/C=N\NC(=O)OC(C)(C)C)ccc1OC(=O)c1ccco1	31.3	0	0	0	0
Cc1cc(=O)oc2c(C)c(OCC(=O)N3CCN(c4ccc(F)cc4)CC3)ccc12	0	0	0	0	0
Cc1cccc(S(=O)(=O)NCCc2cn3ccccc3n2)c1	32.0	0	0	0	0
Cc1cc(C=C2C(=O)c3ccccc3C2=O)c(C)n1-c1ccc(Cl)cc1	33.5	0	0	0	0
CC1OC(O[C@H]2CC[C@]3(C)C4C=C[C@]56OC[C@@]7(CC[C@@H](C)[C@H](C)C75)[C@H](O)C[C@@]6(C)[C@]4(C)CC[C@H]3C2(C)C)C(OC2OC(CO)C(O)C(O)C2OC2OCC(O)C(O)C2O)C(O)C1O (stereo not given in full)	35.1	-	-	0	43.0
CN(C)c1ccc(/C=C/C(=O)c2ccc(O)cc2)cc1	-	0	0	-	-
CCCCc1c(O)nc(N2CCN(Cc3ccccc3)CC2)[nH]c1=O	-	0	0	-	-
CCN1C(=O)c2cccc3c(S(=O)(=O)N4CCC(C)CC4)ccc1c23	37	0	0	0	0
O=C(CCN1C(=O)S/C(=C\c2ccccc2)C1=O)NC1CCS(=O)(=O)C1 (stereo not given)	0	0	0	0	0
CCc1ccc(NS(=O)(=O)c2ccc(-c3cc(C)no3)cc2)cc1	-	-	-	0	0
Cc1ccc(S(=O)(=O)N2CCN(C(=O)COC(=O)/C=C/c3ccc(F)cc3)CC2)c(C)c1	0	0	0	0	0
Cc1ccc(OCCN2CCN(c3nc(NCc4ccco4)c4ccccc4n3)CC2)cc1	38	0	0	0	0
SMILES	D2 antag	D2 ag-1	D2 PAM-1	D2 PAM-2	D2 ag-2
O=C(CSc1nnc(NC(=O)c2c(F)cccc2F)s1)NCC1CCCO1 (stereo not given)	73.8	0	0	0	0
COc1ccc(C)cc1NC(=O)CSc1nnc(-c2cc3cccc(OC)c3o2)n1N	35	0	0	0	0
COc1cccc(CN(C)C(=O)c2[nH]c(C)c(C(C)=O)c2C)c1OC	0	0	0	0	0
N=c1c(C(=O)NCc2ccco2)cc2c(=O)n3ccccc3nc2n1Cc1ccccc1	38	0	0	0	0
CCCSc1nnc2n(Cc3ccccc3)c(=O)c3c4c(sc3n12)CCC4	-	-	-	0	-
CCOC(=O)c1sc(=S)n(-c2ccc(C)cc2)c1SC	47.6	0	0	0	0
CCN1CCN(C(=O)Nc2ccc(OC)cc2OC)CC1	48.8	0	0	0	0
O=C(c1ccccc1)N1CCCCCC1	0	0	0	0	0
COc1ccc(C2=C(c3ccc(OC)c(OC)c3)CN3CCCCC3C2)cc1 (stereo not given)	-	0	0	-	-
COc1cccc(CN2C(=O)C(C)N(C(=O)c3ccccc3)c3ccccc32)c1 (stereo not given)	0	0	0	31.1	0
CC1CCC2(CC1)NC(=O)N(NC(=O)c1cccc(N(C)C)c1)C2=O (stereo not given)	33.5	0	0	0	0
CN(C)c1ccc(CNC(=O)CN2CCSc3ccc(S(=O)(=O)N(C)C)cc32)cc1	-	-	-	-	0
O=C(CN1C(=O)c2ccccc2C1=O)NCCc1c[nH]c2ccccc12	0	0	0	0	0
Brc1ccc(-c2cn3nc4c(nc3n2)CCCC4)cc1	0	0	0	0	0
Cc1ccc(CNC(=O)CCS(=O)(=O)c2ccc3c(c2)oc(=O)n3C)cc1	30	0	0	0	0
O=C(NCCCN1CCN(c2cccc(Cl)c2)CC1)C1(S(=O)(=O)c2ccc(Cl)cc2)CC1	35	0	0	0	0
COc1ccc(CCn2c(C)nc3c(c(=O)c4ccccc4n3C)c2=O)cc1	49.3	0	0	0	0
CCOC(=O)c1nnn(-c2nonc2N)c1CN1CCCCCC1	0	0	0	0	0
COc1ccc(C2(c3ccc(OC)cc3)NC(=O)N(CC(=O)NCC(C)c3ccccc3)C2=O)cc1 (stereo not given)	67.8	0	0	0	0
COc1ccccc1OCC(=O)Nc1ccc2c(c1)OCO2	32	0	0	0	0
O=C(CC1SCCNC1=O)Nc1cc(Cl)cc(Cl)c1 (stereo not given)	-	0	0	-	-
O=C(COC(=O)C1=COCCO1)Nc1cc(S(=O)(=O)N2CCCCC2)ccc1Cl	0	0	0	0	0
CCOC(=O)C1C(=O)Nc2nc(C)nn2C1c1ccccc1 (stereo not given)	42	0	0	0	0
Cc1ccc(CN(C)C(=O)CSc2nnc3n2CCCCC3)c(C)c1	0	0	0	0	0
CC1CCN(C(=O)CSc2nc3ccccc3[nH]2)CC1	0	0	0	0	0
SMILES	D2 antag	D2 ag-1	D2 PAM-1	D2 PAM-2	D2 ag-2
CCCCn1c2ccc(F)cc2c2nnc(SCCN3CCOCC3)nc21	0	0	0	0	0
Cc1ccc(/C=N/c2sc3c(c2C#N)CCC3)o1	0	0	0	0	0
COC(=O)c1[nH]c2cccc(C)c2c1NC(=O)CN1CCN(C(=O)c2ccco2)CC1	0	0	0	0	0
O=C(CSc1nnc(-c2ccc(Br)o2)n1Cc1ccccc1)c1ccccc1F	0	0	0	71.1	0
COc1ccc(NC(=O)CSc2ccc(-c3ccccn3)nn2)cc1OC	0	54.3	?	0	0
NC(=O)c1cccnc1	40.4	0	0	0	0
N#Cc1cc2ccc(N3CCOCC3)cc2cc1C#N	0	0	68.5	0	0
N#Cc1c(-c2cccs2)cc(-c2cccnc2)nc1N	49	0	0	0	0

Source: PubChem
